Source: PubChem BioAssay AID1986 (Sanford-Burnham Center for Chemical Genomics, 2009)
In all, about 290,000 compounds went through this assay and about 890 (0.31%) were called active. Rule as the data show it: active = inhibition mostly above about 52% (no sharp cut-off); inactive = mostly below about 76%. The full list was thinned out, with actives kept by preference.

Assay: cell-free HIV fusion peptide-binding blockers – biochemical, uHTS, fluorescence dequenching, primary screen (AID 1986)
Conditions: 30 min, stronger effect = higher value
[1] = measured here: repeat confirmation average inhibition, at 18.6 µM

Row | SMILES | inhibition (at 20 µM) | inhibition [1]
1 | Cc1ccc(C)c(S(=O)(=O)Nc2ccc(C(=O)NCCCN3CCCC3=O)cc2)c1 | 0.7% (inactive) | –
2 | COc1ccc2nc3cc(Cl)ccc3c(C#N)c2c1 | 3.4% (inactive) | –
3 | CSCc1ccc(C(=O)NC2CC(C)(C)Cc3c2cnn3-c2ccc(F)cc2)o1 (configuration not stated) | 1.2% (inactive) | –
4 | Cc1ccc(Nc2c(-c3ccccn3)nc3cc(C)ccn23)cc1 | 0.3% (inactive) | –
5 | COc1ccccc1C(C)NC(=O)CCOc1cccc(C)c1 (configuration not stated) | -1.1% (inactive) | –
6 | COc1ccccc1NS(=O)(=O)c1ccc(N/N=C/c2c(C)nn(-c3ccccc3)c2N2CCCC2)c([N+](=O)[O-])c1 | -5.2% (inactive) | –
7 | O=C(O)CC(C(=O)O)N1C(=O)/C(=C/c2ccc(-c3nc4ccccc4s3)o2)SC1=S (configuration not stated) | 99% (active) | 66.9%
8 | CCN(CC)c1ccc(-c2nc3cnccc3n2C)cc1 | 0.4% (inactive) | –
9 | CCOc1ccc(/C=C(\C)C(=O)c2c(C)cc(C)[nH]c2=O)cc1 | -0.3% (inactive) | –
10 | O=C(Cn1cnc2c(nnn2Cc2ccc(F)cc2)c1=O)Nc1cccc(F)c1 | 3.6% (inactive) | –
11 | CC(C)C(C(=O)O)N1C(=O)/C(=C/C=C/c2ccco2)SC1=S (configuration not stated) | 76.1% (inactive) | 36.6%
12 | CCCCC[C@H](O)/C=C/[C@@H]1[C@@H](C/C=C\CCCC(=O)O)[C@H]2CO[C@@H]1C2 | 3.4% (inactive) | –
13 | COc1cc(CNCCc2ccc(S(N)(=O)=O)cc2)ccc1OCC(=O)NC(C)(C)C | -0.7% (inactive) | –
14 | CCC(=O)Nc1cccc(NC(=O)c2cccc([N+](=O)[O-])c2C)c1 | 1.2% (inactive) | –
15 | CC(C)N1CCc2c(sc(NC(=O)Cc3ccccc3)c2C#N)C1 | -0.4% (inactive) | –
16 | COc1ccc(OC)c(NC(=O)Cc2nn(C)c(=O)c3ccccc23)c1 | 2.9% (inactive) | –
17 | CCCOc1cccc(C(=O)N(Cc2ccc(OC)c(OC)c2)C2CCS(=O)(=O)C2)c1 (configuration not stated) | 1% (inactive) | –
18 | CCN(CC)C(=O)CC(c1ccc(F)cc1)c1ccc(OC)cc1 (configuration not stated) | 2% (inactive) | –
19 | O=C(OCCN1C(=O)c2cccc3c(N4CCOCC4)ccc(c23)C1=O)c1cc(Cl)cc(Cl)c1 | 88.8% (active) | –
20 | Cc1ccc(/C=N/NC(=O)c2cc3c(ccc4ccccc43)o2)o1 | -1.7% (inactive) | –
21 | COc1ccccc1OCC(=O)Nc1ccc(S(=O)(=O)Nc2onc(C)c2C)cc1 | -0.4% (inactive) | –
22 | CCSc1nnc(-c2sc3nnc(-c4ccccc4)c(-c4ccccc4)c3c2N)o1 | 98.4% (active) | –
23 | COC(=O)CN1C(=S)N(c2ccc(OC)cc2)C(=O)/C1=C/c1ccc(OC)cc1 | -1.4% (inactive) | –
24 | COc1ccc(-n2ncc(C(=O)NC3CC3)c2C2CCN(C(=O)OC(C)(C)C)CC2)cc1 | 1.2% (inactive) | –
25 | CC1C/C(=C/c2cccs2)C(=O)/C(=C/c2cccs2)C1 (configuration not stated) | 68.1% (active) | –

Row | SMILES | inhibition (at 20 µM) | inhibition [1]
26 | Cc1cccc(C)c1NC(=O)CN(C)C(=O)c1ccccc1C(=O)N(C)Cc1ccccc1 | -1.3% (inactive) | –
27 | CCN1CCN(Cc2c(O)ccc3c2O/C(=C\c2ccccc2)C3=O)CC1 | 67.8% (inactive) | 22.1%
28 | COc1cc(/C=C2\C(=O)ON=C2c2ccccc2)cc(Br)c1O | 63.3% (active) | 106%
29 | Cc1cc(C)c2nc(-c3ccccn3)cc(C(=O)Nc3ccc(S(=O)(=O)Nc4onc(C)c4C)cc3)c2c1 | 70.5% (active) | –
30 | CCC1(c2ccccc2)NC(=O)N(CC(=O)Nc2ccc(S(N)(=O)=O)cc2)C1=O (configuration not stated) | 1.2% (inactive) | –
31 | Cc1c(C(=O)O)sc2nc(/C=C/c3cccc(O)c3)[nH]c(=O)c12 | 5.5% (inactive) | –
32 | COc1ccccc1C(=O)C1CCCN(C(=O)c2cnn(C(C)C)c2)C1 (configuration not stated) | -0.2% (inactive) | –
33 | O=C(O)c1ccc(COc2ccccc2/C=C2\NC(=O)N(Cc3ccccc3)C2=O)cc1 | 31.4% (inactive) | –
34 | O=C(NC1CCCC1)C(c1cccs1)N(C(=O)c1csnn1)c1ccccc1F (configuration not stated) | 0.9% (inactive) | –
35 | COc1ccc(NC(=O)C23CC4CC(C2)CC(n2cnc(Br)n2)(C4)C3)c(OC)c1 | -1.5% (inactive) | –
36 | O=C(O)c1ccc(Cl)cc1Nc1nc2cc(Cl)ccc2o1 | 67.6% (active) | –
37 | COc1ccc(CC(=O)Nc2c(C(=O)N3CCN(c4ncccn4)CC3)oc3ccccc23)cc1 | -0.6% (inactive) | –
38 | O=C(CCN1CCc2ccccc2C1)c1ccc2c(c1)OCCO2 | 1.4% (inactive) | –
39 | COc1ccc([N+](=O)[O-])cc1NC(=O)COC(C)=O | -1.8% (inactive) | –
40 | O=C(CCl)Nc1cc(S(=O)(=O)N2CCOCC2)ccc1N1CCOCC1 | 1% (inactive) | –
41 | CCOc1ccc(/C=c2\sc3nc(-c4ccco4)nn3c2=O)cc1OCC | 21.5% (inactive) | –
42 | O=C(O)c1c2c(nc3ccccc13)/C(=C/c1ccc(O)cc1)CCC2 | 6.1% (inactive) | –
43 | COc1ccc(OC)c(/C=N/NC(=O)CNC(=O)c2cccc3ccccc23)c1 | -1.3% (inactive) | –
44 | Cn1c(SCC(=O)Nc2ccc3c(c2)OCCO3)nnc1C1CC1 | 0.2% (inactive) | –
45 | Cc1ccccc1NC(=O)Cn1c(=O)sc2ccccc21 | -1.5% (inactive) | –
46 | Nc1c(C(=O)NC2CC2)sc2nc3c(c(-c4ccco4)c12)CC/C3=C/c1ccco1 | 64.6% (inactive) | 21.7%
47 | O=C(O)c1ccc(-c2nc3ccccc3s2)o1 | 1.8% (inactive) | –
48 | CC(C)=C1C(=O)NN(c2ccc(F)c(Cl)c2)C1=O | 32.6% (inactive) | –
49 | N#Cc1cccn1-c1nccs1 | -0.8% (inactive) | –
50 | O=C(O)CC(c1cccc(C(F)(F)F)c1)N1CCS(=O)(=O)CC1 (configuration not stated) | 0.6% (inactive) | –

Row | SMILES | inhibition (at 20 µM) | inhibition [1]
51 | Oc1[nH]c2ccccc2c1N=Nc1ccccc1 | 146% (inactive) | –
52 | O=C(O)CCn1c(=O)n(CCC(=O)O)c(=O)n(CCC(=O)O)c1=O | 0.1% (inactive) | –
53 | Clc1ccccc1/C=N/NC1=Nc2cccc3cccc1c23 | 51.2% (active) | –
54 | O=C1c2cccc3c(N4CCCCC4)ccc(c23)C(=O)N1c1ccccc1O | 100% (active) | –
55 | CCOc1ccc(C2C(C(=O)c3ccc(C)o3)=C(O)C(=O)N2Cc2cccnc2)cc1 (configuration not stated) | -3.1% (inactive) | –
56 | Cc1ccc2c(c1)c(N=O)c(O)n2Cc1ccc(Cl)cc1 | -0.1% (inactive) | –
57 | Cc1c(Br)c(=O)oc2c(Br)c(O)c(O)cc12 | 30.9% (inactive) | –
58 | COc1ccccc1CC(=O)Nc1cccc2c1CCCC2 | -2.5% (inactive) | –
59 | COc1ccc(NC(=O)CSc2ccc3c4c(cccc24)C(=O)c2ccccc2-3)cc1 | 77% (active) | 96.6%
60 | CCOC(=O)N1CCN(c2cc(NCCC(=O)O)c3c4c(onc24)-c2ccccc2C3=O)CC1 | 18% (inactive) | –
61 | COc1cc(/C=C2\SC(=Nc3ccccc3OC)NC2=O)ccc1O | 8.2% (inactive) | –
62 | O=C(O)CN1C(=O)/C(=C/c2ccc(SCc3ccccc3)o2)SC1=S | 73.1% (active) | 105%
63 | CC[n+]1ccc(/C=C/c2c[nH]c3ccccc23)cc1 | 97.2% (active) | 77.7%
64 | O=c1cc(O)c2sc(Nc3ccc(F)c(Cl)c3)nc2[nH]1 | 51.4% (active) | –
65 | O=[N+]([O-])c1ccc(N=Nc2c(O)[nH]c3ccc(F)cc23)cc1 | 6.3% (inactive) | –
66 | Cc1nn(-c2ccccc2)c(Cl)c1/C=N/Nc1ccc(S(=O)(=O)Nc2ccccc2C(=O)O)cc1[N+](=O)[O-] | 73% (active) | –
67 | Cc1ccc(CNc2ccc3c(c2)OCO3)cc1 | 112% (active) | –
68 | COCCN1C(=O)N(c2cccc(C)c2)C(=O)C1CC(=O)Nc1cc(OC)cc(OC)c1 (configuration not stated) | 0.1% (inactive) | –
69 | O=C(NCC1CCCO1)C1CCN(C2CCN(Cc3ccco3)CC2)CC1 (configuration not stated) | 1.6% (inactive) | –
70 | CN1CC=C2C(C#N)=C(N)C(C#N)(C#N)C(CCc3ccccc3)C2C1 (configuration not stated) | 64.6% (inactive) | 14.6%
71 | c1ccc(-c2csc(-c3ccncc3)n2)cc1 | 0.1% (inactive) | –
72 | COc1ccccc1NC(=O)CSc1nnc(Cn2c(=O)sc3ccccc32)n1C | 0.2% (inactive) | –
73 | Cc1cccc(Oc2cc([N+](=O)[O-])cc3c2C(=O)Nc2ccccc2O3)c1 | 46.8% (inactive) | –
74 | Cc1ccc(/C=N/NC(=O)c2ccccc2OCc2cccc(Br)c2)o1 | -2.8% (inactive) | –
75 | C/C(CC(=O)Nc1ccc(Cl)c(C(F)(F)F)c1)=N\NC(=O)c1cc2ccccc2cc1O | 67.3% (active) | –

Row | SMILES | inhibition (at 20 µM) | inhibition [1]
76 | N#C/C(=C\c1ccc(-c2ccc(F)cc2)o1)C(=O)Nc1nc(-c2cccs2)cs1 | 14.4% (inactive) | –
77 | C[C@H](NC(=O)C1CCN(S(=O)(=O)c2ccccc2)CC1)C(=O)NCc1cccc(Cl)c1 | -1.4% (inactive) | –
78 | O=C(NN=C1CCN(Cc2ccccc2)CC1)c1ccccc1O | 3.9% (inactive) | –
79 | CCOC(=O)c1sc(N/N=C/c2cc(Br)c(O)c(OC)c2)nc1C | 13.2% (inactive) | –
80 | NC(=S)Nc1cc2ccccc2c2ccccc12 | -2.7% (inactive) | –
81 | S=C1NC(c2ccccc2)=CC(c2ccccc2)N1 (configuration not stated) | -0.8% (inactive) | –
82 | Oc1sc(C=Nc2ccc(F)cc2)c2ccccc12 | 55% (inactive) | 23%
83 | COc1ccccc1/C=C1\SC(=S)N(C(C(=O)O)c2ccccc2)C1=O (configuration not stated) | 30.1% (inactive) | –
84 | O=C(O[C@@H]1OC2COC(=O)c3cc(O)c(O)c(O)c3-c3c(cc(O)c(O)c3O)C(=O)O[C@@H]([C@H]1O)[C@@H]2O)c1cc(O)c(O)c(O)c1 | 31.6% (inactive) | –
85 | CC(=O)c1sc(Nc2cccc(C)c2)nc1C | 0.2% (inactive) | –
86 | O=C(NCCCc1ccccc1)[C@@H]1Cc2ccccc2CN1 | -0.5% (inactive) | –
87 | COc1cc(NC(=O)C2CC(c3c(F)cccc3Cl)=NO2)cc(OC)c1OC (configuration not stated) | 0% (inactive) | –
88 | COc1ccc(-c2cc(-c3ccco3)[nH]c(=O)c2C#N)cc1OC | 40.7% (inactive) | –
89 | Cc1nc2ccc(S(=O)(=O)Nc3cc(-c4nc5cccnc5s4)ccc3C)cc2s1 | 3.9% (inactive) | –
90 | Cc1ccccc1-n1cc(CNCc2c(C(=O)N(C)C)nc3ccc(Cl)cn23)cn1 | -1.3% (inactive) | –
91 | COc1ccc(C(=O)/C(C#N)=N/Nc2ccc([N+](=O)[O-])cc2)cc1 | 5.5% (inactive) | –
92 | N#Cc1ccc(CSc2nnc(NC(=O)CN3C(=O)C4CC=CCC4C3=O)s2)cc1 (configuration not stated) | 6.4% (inactive) | –
93 | COc1cc(/C=C2/SC(=S)N(Cc3ccccc3)C2=O)ccc1O | 6% (inactive) | –
94 | N#Cc1c(N)sc2c1CCCCCC2 | -2% (inactive) | –
95 | CCN=C1S/C(=C\c2ccc(-c3cccc(C(=O)O)c3)o2)C(=O)N1CC | 42% (inactive) | –
96 | Clc1ncc(Cn2cccn2)s1 | -0.3% (inactive) | –
97 | O=C(Nc1nnc(-c2ccco2)s1)C1CC1 | 0.3% (inactive) | –
